This is an account of results in PubChem BioAssay (NCATS).

Experiment [1] can be described thus: Primary qHTS for small molecule stabilizers of the endoplasmic reticulum resident proteome: Secreted ER Calcium Modulated Protein (SERCaMP) assay (AID 1508630). Note: % is set by controls: 0 for no effect and ±100 for the full control effect. The note with it: SH-SY5Y GLuc-SERCaMP (Gaussia luciferase released on ER calcium loss) secretion, thapsigargin, luminescence; series mostly up to 38.4 µM. In a few lines:
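The SH-SY5Y reporter protocol was run at 3 concentrations up to 38.3 uM (primary) or 11 concentrations (follow-up): 16 h compound, 100 nM thapsigargin for 4 h, then extracellular luciferase luminescence.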

Experiment [2] addresses Lysosomal acid glucosylceramidase (Homo sapiens) (UniProt P04062). Nature of the experiment: Glucocerebrosidase-p2 (AID 348; in the data active = potency below about 10 µM; note: potency is the fitted concentration of half-maximal effect). The note with it: purified GBA, blue fluorogenic substrate, 40 min. In a few lines:
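Normal human glucocerebrosidase (0.2 nM) with blue fluorogenic substrate (80 uM final) in citrate/phosphate pH 5.9 with 10mM sodium taurocholate, 0.01% tween-20; 40 min RT, NaOH/glycine stop; fluorescence Ex 365/Em 440; AC50 from a titration from 0.6 nM upwards.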

Experiment [3] in a line: AP1 Signaling Pathway (AID 357; active = well fitted curve in either direction with a large enough effect, not every such curve was filed as active; note: % is set by controls: 0 for no effect and ±100 for the full control effect). Particulars: ME-180 AP-1-bla reporter, EGF-induced, beta-lactamase ratio, 5 h; at 7.69 µM (top of the series) unless noted. In a few lines: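 Read-out was the 460nm/530nm emission ratio (excitation 405nm) after CCF4 loading for 2.5 hours at room temperature. Cells carried an AP-1-driven beta-lactamase reporter, were stimulated with EC50 EGF plus compound for 5 hours, and AC50 values came from titrations.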

Experiment [4] deals with Cytochrome P450 1A2 (Homo sapiens) (UniProt P05177). Briefly: p450-cyp1a2 (AID 410; calls by dose curve; note: potency is the fitted concentration of half-maximal effect;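 for activity change, negative = inhibition: -100% = full effect of reference inhibitor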). Particulars: recombinant CYP1A2, luciferin-ME demethylation, luminescence; series mostly up to 57 µM. In a few lines:
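Luminescent demethylation readout: Luciferin-ME (100uM, equal to Km) turned over by 20nM CYP1A2 for 60 min at room temperature after NADPH regeneration addition, following 10 min compound preincubation. Normalization used 57 uM furafylline as full inhibition.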

A short description of experiment [5]: NFAT Signaling Pathway (AID 444; active = well fitted curve in either direction with a large enough effect, not every such curve was filed as active;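 note: carbachol stimulus at about its EC50 of 1 µM final; % is set by controls: 0 for no effect and ±100 for the full control effect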). The note with it: Jurkat NFAT-bla M1, carbachol, beta-lactamase ratio, 5 h; at 7.69 µM (top of the series) unless noted. The gist of the method: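 Jurkat cells with NFAT-driven β-lactamase reporter and co-expressed M1 receptor, stimulated with carbachol (final 1 uM, ~EC50), compound titration, 5 h at 37 °C. CCF4 loaded 1 h at RT; 460/530 nm ratio gave %activity and AC50.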

Experiment [6] in a line: Stat Signaling Pathway (AID 446; active = well fitted curve in either direction with a large enough effect, not every such curve was filed as active;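 note: ME-180 cervical cancer cells given 40 pM IL-6 alongside compound; SIE-controlled beta-lactamase reporter measured as 460/530 nm FRET emission ratio; % is set by controls: 0 for no effect and ±100 for the full control effect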). Particulars: ME-180 SIE beta-lactamase reporter, IL-6 stimulated, 5 h; at 7.69 µM (top of the series) unless noted. In a few lines:
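FRET read-out (405 nm excitation, 460/530 nm emission) of a beta-lactamase reporter under a STAT-inducible element in ME-180 cervical carcinoma cells. Cells with compound receive 40 pM IL-6 for 5 h. Values are normalised to AC90 stimulation and AC90 JAK-inhibitor controls.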

Experiment [7] deals with Glucocorticoid receptor (Homo sapiens) (UniProt P04150). Nature of the experiment: GR-GFP Redistribution (AID 450;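 active = compounds whose dose series gives a full or clear partial fitted curve of increased nuclear translocation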; note: potency is the fitted concentration of half-maximal effect). Particulars: U2OS GR-GFP nuclear translocation, laser cytometry, 2 h.
For experiment [8] the target is unchanged. Nature of the experiment: GR-EFC Redistribution (AID 451; calls by dose curve; note: potency is the fitted concentration of half-maximal effect). The note with it: CHO-K1 GR-EFC translocation, beta-gal luminescence, 2 h. The gist of the method: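 CHO-K1 cells expressing nuclear EA and GR-ED fragments of b-gal; compounds titrated up to 46 uM final, 2 h at 37 C. GR nuclear translocation read as complemented b-gal luminescence after 1 h RT detection.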

Experiment [9] has as its target Mitogen-activated protein kinase 10 (Mus musculus) (UniProt Q61831). Briefly: JNK3 AlphaScreen Assay (AID 530; active = well fitted curve in either direction with a large enough effect, not every such curve was filed as active). Particulars: JNK3 lysate, c-Jun phosphorylation; series mostly up to 57.1 µM. In a few lines:
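Activity was read by AlphaScreen after JNK3-containing HepG2 lysate (cytokine pre-activated) phosphorylated biotinylated GST-cJun with 10 uM ATP at room temperature. Phospho-Ser73 cJun antibody with Protein-A acceptor beads provided detection.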
For orientation: Alpha assays give light when donor and acceptor beads are brought close together.

The target in experiment [10] is Cytochrome P450 3A4 (Homo sapiens) (UniProt P08684). Briefly: qHTS Assay for Inhibitors and Substrates of Cytochrome P450 3A4 (AID 884). Note: potency is the fitted concentration of half-maximal effect; nearly all actives have a fitted effect of over 50% in size. The note with it: recombinant CYP3A4, Luciferin-PPXE luminescence; series mostly up to 57.1 µM. The gist of the method:
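Luminescent readout of luciferin produced by CYP3A4 (20 nM) dealkylation of Luciferin-PPXE, 25 uM (its KM). NADPH-driven reaction ran 60 min at RT after 10 min compound preincubation; data scaled to 57 uM ketoconazole as 100% inhibition.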
A general note: In qHTS, concentration-response curves come from the screen itself.

Experiment [11] has the same target. Briefly: qHTS Assay for Activators of Cytochrome P450 3A4 (AID 885). Note: nearly all actives have a fitted effect of over 65% in size. The note with it: recombinant CYP3A4, Luciferin-PPXE luminescence, 60 min; series mostly up to 57.1 µM. The gist of the method:
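Luminescent readout of luciferin formed from 25 uM Luciferin-PPXE (KM level) by 20 nM CYP3A4 in 200 mM KPO4, with 60 min NADPH-driven reaction at room temperature after 10 min compound exposure. Ketoconazole (57 uM) defined 100% inhibition.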

Experiment [12] deals with Ubiquitin carboxyl-terminal hydrolase 1 (Homo sapiens) (UniProt O94782). Nature of the experiment: Inhibitors of USP1/UAF1: Pilot qHTS (AID 504865).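 Note: rhodamine fluorescence freed from ubiquitin-rhodamine substrate followed over time; top concentration of the series differs between compounds; % is set by controls: 0 for no effect and ±100 for the full control effect; nearly all actives have a fitted effect of over 35% in size.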 The note with it: purified USP1/UAF1, Ub-rhodamine cleavage fluorescence; series mostly up to 54.9 µM. The gist of the method: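 1nM USP1/UAF1 + cpd, 15 min RT; start w/ Ub-Rho 150nM final; kinetic FL 480/540 nm, 6 reads q60 s. Buffer 50mM HEPES pH 7.8, 0.5mM EDTA, 1mM TCEP, 0.01% Tween-20, 0.1 mg/ml BSA.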

Experiment [13] is described as follows: Confirmation and Secondary Assay for Modulators of Hemoglobin Beta Chain Splicing at IVS2 705 locus (AID 930).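 Note: HeLa cells stably expressing the EGFP-705 splicing reporter; GFP fluorescence per well restored by corrected splicing of the IVS2-705 intron in EGFP; % of control where 0% means no effect.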 The note with it: HeLa EGFP-705 splicing reporter, GFP fluorescence, 48 h; series mostly up to 38.3 µM. In a few lines:
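Stable HeLa line with EGFP disrupted by mutant beta-globin intron 2 (705). Overnight attachment, then 2 days of compound at 37C, 5% CO2. Signal: peak GFP intensity summed over objects 5-250 µm.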

For experiment [14], the target named is 3',5'-cyclic-AMP phosphodiesterase 4B (Homo sapiens) (UniProt Q07343). Briefly: qHTS Assay for Inhibitors of PDE-IV (AID 607; active = well fitted activation curve with a large enough effect in the main read-out, with a control signal flat, not every such curve was filed as active; note: % of control where 0% means no effect). Particulars: HEK293 ACTOne CNG channel cells, membrane potential fluorescence; series mostly up to 22.9 µM. In a few lines:
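Cell-based read-out of cAMP via a modified cyclic nucleotide-gated channel and membrane potential dye (535/590 nm) in HEK293 cells expressing PDE4 endogenously. Compounds tested up to 22.9 uM final; 100 uM RO 20-1724 reference.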

The nature of experiment [15]: Confirmation and Secondary Assay for Modulators of Hemoglobin Beta Chain Splicing at IVS2 654 locus (AID 910).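 Note: HeLa cells stably carrying EGFP split by mutant beta-globin IVS2-654 intron; % of control where 0% means no effect.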 Particulars: HeLa EGFP-654 splicing reporter, GFP fluorescence, 48 h; series mostly up to 38.3 µM. In a few lines: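 HeLa cells stably expressing EGFP interrupted by β-globin IVS2-654 intron, seeded overnight in Opti-MEM/2% FCS, then treated 2 days at 37 °C. Restored splicing read as total peak GFP intensity per well by laser scanning cytometry (488 nm excitation, 500–520 nm emission); 500 nM antisense PNA as control.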

In experiment [16] the target is Cytochrome P450 2C19 (Homo sapiens) (UniProt P33261). Briefly: qHTS Assay for Inhibitors and Substrates of Cytochrome P450 2C19 (AID 899). Note: potency is the fitted concentration of half-maximal effect; nearly all actives have a fitted effect of over 60% in size. Particulars: recombinant CYP2C19, luciferin-H EGE luminescence; series mostly up to 57.1 µM. In a few lines:
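Luminescent read-out of luciferin formed from Luciferin-H EGE (10uM, equal to KM). Enzyme 5nM in 50mM KPO4; compound added, 10 min at 37C, then NADPH regenerating system for 60 min at 37C. Full inhibition defined by 57uM ketoconazole.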

Experiment [17] has as its target Dual specificity protein kinase CLK4 (Homo sapiens) (UniProt Q9HAZ1). Briefly: qHTS Assay for Inhibitors of CDC-like Kinase 4 (ADP-FP Assay) (AID 1795).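 Note: recombinant human CLK4 phosphorylating RS repeat peptide at 1 µM ATP; % is set by controls: 0 for no effect and ±100 for the full control effect; nearly all actives have a fitted effect of over 60% in size.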 Particulars: Transcreener ADP fluorescence polarization; series mostly up to 50 µM. The gist of the method:
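FP readout: Orange Transcreener ADP2 tracer (4 nM) plus ADP antibody, read after 30 min at room temperature. Kinase step: 6.25 nM Clk4, 100 uM RS peptide, 1 uM ATP, pH 7.5, 1 h.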

Experiment [18] can be described thus: qHTS Assay for Identification of Small Molecule Agonists for Hypoxia Response Element Signaling Pathway (AID 914; active = well fitted activation curve with a large enough effect in the signal ratio, with a control signal flat, not every such curve was filed as active; the % refers to the signal ratio; note: % of control where 0% means no effect). Particulars: ME-180 (cervical carcinoma) HRE-bla reporter, beta-lactamase ratio, CoCl2, 17 h; activation: stronger effect = higher value. In a few lines:
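Reporter activity (beta-lactamase, CCF4 460nm/530nm ratio) in HRE-bla ME-180 cells is recorded after 17 h compound exposure with EC50 CoCl2 at 37 degrees Celsius. AC50 values come from titration data.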

A number with no mark means an inactive call. Records with an inconclusive call do not appear. Active and inactive are the calls of the source. Unless noted, calls come from the whole dose curve; as a rule, active = well fitted curve in the direction sought with a large enough effect; inconclusive = small, poorly fitted or top-dose-only effect, or another doubt; inactive = no such curve, though single readings can be large; an effect the other way counts as inactive or inconclusive.

Glucocorticoid receptor (Homo sapiens), sequence (P04150 whole entry, looked up, the tested form may be a part): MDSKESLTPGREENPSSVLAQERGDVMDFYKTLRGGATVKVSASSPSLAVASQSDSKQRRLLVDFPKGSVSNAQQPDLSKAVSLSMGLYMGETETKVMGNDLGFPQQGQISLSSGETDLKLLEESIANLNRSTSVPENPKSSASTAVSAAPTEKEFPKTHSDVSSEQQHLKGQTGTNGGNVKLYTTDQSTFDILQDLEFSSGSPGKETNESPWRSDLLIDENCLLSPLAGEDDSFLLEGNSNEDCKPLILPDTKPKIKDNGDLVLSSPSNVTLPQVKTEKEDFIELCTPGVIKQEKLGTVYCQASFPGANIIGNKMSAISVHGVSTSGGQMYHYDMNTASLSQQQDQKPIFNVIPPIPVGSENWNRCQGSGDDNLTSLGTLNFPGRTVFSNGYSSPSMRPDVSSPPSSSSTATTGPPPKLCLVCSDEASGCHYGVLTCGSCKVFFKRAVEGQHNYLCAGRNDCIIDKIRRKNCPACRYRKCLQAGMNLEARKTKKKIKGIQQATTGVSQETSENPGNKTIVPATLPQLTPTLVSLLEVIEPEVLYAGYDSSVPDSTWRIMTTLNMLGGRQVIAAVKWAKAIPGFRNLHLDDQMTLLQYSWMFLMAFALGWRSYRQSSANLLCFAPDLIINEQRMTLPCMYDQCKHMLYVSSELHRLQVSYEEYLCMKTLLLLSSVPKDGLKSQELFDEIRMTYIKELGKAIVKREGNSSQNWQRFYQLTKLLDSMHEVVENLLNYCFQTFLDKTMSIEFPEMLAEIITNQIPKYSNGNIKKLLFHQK
Cytochrome P450 1A2 (Homo sapiens), sequence (P05177 whole entry, looked up): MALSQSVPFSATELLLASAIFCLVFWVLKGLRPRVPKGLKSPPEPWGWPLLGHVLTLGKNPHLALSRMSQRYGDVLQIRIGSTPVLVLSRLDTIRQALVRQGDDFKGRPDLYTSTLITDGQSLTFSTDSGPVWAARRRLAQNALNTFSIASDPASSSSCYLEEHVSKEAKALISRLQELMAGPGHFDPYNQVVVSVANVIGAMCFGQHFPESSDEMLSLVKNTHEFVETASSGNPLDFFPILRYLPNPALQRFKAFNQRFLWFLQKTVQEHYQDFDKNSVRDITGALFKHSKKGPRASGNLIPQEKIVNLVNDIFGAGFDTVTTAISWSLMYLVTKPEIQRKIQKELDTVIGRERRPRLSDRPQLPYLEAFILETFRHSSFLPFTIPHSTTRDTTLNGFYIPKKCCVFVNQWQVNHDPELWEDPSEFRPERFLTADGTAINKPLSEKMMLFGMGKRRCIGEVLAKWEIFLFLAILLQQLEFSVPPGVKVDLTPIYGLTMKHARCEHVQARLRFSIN
Ubiquitin carboxyl-terminal hydrolase 1 (Homo sapiens), sequence (O94782 whole entry, looked up): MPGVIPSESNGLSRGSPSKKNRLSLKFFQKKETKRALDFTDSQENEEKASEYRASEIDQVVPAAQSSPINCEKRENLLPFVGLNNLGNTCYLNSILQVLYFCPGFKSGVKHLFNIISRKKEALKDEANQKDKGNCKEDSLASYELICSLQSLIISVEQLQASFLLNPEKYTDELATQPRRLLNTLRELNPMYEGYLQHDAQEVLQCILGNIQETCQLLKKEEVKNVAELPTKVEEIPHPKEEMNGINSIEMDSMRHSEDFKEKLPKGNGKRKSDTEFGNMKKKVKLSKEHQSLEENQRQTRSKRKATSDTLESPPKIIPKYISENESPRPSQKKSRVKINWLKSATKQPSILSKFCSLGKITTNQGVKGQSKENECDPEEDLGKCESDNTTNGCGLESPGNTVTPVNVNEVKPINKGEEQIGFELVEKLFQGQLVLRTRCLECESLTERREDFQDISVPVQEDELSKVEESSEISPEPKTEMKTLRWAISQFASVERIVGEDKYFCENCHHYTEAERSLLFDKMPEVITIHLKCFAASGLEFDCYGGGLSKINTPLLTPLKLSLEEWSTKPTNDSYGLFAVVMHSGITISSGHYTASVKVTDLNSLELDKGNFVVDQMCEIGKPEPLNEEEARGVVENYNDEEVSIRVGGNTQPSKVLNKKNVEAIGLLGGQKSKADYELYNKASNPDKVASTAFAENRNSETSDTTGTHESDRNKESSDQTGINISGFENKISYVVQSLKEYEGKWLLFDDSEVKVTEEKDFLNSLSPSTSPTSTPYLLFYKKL
Lysosomal acid glucosylceramidase (Homo sapiens), sequence (P04062 whole entry, looked up): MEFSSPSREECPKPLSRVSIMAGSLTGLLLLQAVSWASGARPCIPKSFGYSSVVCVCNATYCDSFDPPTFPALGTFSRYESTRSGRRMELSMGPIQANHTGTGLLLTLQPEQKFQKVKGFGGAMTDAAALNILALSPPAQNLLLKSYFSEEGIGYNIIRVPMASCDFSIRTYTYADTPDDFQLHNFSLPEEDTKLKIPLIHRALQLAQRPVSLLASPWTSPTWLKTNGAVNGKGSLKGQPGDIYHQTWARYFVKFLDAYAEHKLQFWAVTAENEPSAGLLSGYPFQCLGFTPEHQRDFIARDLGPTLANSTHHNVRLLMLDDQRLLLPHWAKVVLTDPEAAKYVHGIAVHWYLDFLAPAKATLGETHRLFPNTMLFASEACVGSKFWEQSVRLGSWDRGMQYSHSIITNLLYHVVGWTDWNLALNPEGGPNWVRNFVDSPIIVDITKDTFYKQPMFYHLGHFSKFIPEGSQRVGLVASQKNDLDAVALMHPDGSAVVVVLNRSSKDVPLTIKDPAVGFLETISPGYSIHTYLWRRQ
Cytochrome P450 3A4 (Homo sapiens), sequence (P08684 whole entry, looked up): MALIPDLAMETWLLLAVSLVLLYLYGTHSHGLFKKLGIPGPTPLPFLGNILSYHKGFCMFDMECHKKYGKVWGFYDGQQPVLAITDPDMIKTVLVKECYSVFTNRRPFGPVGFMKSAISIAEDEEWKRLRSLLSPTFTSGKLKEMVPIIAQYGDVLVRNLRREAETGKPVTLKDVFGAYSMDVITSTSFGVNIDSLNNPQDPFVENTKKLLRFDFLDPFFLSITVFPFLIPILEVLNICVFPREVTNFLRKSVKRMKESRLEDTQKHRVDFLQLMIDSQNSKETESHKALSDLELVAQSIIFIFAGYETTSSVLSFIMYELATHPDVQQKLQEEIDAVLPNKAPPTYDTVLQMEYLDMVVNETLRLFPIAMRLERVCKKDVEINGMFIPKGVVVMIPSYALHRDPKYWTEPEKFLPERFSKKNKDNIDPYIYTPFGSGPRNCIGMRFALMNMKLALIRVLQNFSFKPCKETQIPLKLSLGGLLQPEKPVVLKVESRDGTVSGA
3',5'-cyclic-AMP phosphodiesterase 4B (Homo sapiens), sequence (Q07343 whole entry, looked up): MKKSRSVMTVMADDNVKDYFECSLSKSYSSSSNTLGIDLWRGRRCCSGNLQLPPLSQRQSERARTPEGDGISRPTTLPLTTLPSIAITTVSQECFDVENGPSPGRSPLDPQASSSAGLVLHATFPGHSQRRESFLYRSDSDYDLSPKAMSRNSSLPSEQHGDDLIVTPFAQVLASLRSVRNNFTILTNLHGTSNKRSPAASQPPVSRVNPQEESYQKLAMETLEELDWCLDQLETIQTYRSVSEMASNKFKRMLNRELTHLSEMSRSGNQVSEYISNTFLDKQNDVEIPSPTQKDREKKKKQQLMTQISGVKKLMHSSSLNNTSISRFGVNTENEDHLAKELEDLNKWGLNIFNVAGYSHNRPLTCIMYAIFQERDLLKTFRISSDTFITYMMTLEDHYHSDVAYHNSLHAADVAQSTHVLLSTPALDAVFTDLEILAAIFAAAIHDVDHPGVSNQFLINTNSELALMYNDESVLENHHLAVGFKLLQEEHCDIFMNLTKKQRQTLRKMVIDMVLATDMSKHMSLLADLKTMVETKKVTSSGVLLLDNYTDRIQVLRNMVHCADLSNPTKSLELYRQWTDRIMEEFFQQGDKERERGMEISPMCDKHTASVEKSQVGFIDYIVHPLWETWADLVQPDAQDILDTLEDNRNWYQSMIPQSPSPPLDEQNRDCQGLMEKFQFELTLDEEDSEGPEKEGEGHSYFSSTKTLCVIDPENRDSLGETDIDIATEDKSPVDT
Cytochrome P450 2C19 (Homo sapiens), sequence (P33261 whole entry, looked up): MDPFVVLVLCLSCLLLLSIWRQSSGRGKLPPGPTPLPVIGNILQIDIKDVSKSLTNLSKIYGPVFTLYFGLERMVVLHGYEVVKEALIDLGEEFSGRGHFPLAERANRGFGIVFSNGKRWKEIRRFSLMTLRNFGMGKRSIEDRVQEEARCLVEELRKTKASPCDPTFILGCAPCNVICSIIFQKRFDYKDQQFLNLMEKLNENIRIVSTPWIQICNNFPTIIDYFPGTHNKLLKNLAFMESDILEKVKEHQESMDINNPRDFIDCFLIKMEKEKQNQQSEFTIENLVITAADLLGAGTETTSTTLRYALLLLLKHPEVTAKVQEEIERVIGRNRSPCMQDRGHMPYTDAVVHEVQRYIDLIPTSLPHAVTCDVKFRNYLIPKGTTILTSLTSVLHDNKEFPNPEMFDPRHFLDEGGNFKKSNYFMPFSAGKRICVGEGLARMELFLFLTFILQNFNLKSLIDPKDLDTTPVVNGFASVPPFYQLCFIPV
Dual specificity protein kinase CLK4 (Homo sapiens), sequence (Q9HAZ1 whole entry, looked up): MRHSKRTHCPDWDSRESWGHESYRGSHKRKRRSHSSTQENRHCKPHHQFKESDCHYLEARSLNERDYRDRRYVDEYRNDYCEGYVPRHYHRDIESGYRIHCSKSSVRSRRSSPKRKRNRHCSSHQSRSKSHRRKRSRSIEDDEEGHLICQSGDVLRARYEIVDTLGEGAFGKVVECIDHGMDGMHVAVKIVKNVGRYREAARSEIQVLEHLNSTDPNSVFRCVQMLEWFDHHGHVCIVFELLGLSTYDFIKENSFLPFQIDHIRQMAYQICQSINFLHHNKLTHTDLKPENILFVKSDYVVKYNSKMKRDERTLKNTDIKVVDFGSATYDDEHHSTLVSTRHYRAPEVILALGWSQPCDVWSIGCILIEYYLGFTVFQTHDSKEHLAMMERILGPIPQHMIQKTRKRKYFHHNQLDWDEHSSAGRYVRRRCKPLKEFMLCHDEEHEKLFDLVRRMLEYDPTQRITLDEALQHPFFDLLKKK

For the molecule `NC[C@@H]1O[C@H](O[C@H]2[C@H](O)[C@H](O[C@H]3[C@@H](O)[C@H](N)C[C@H](N)[C@H]3O[C@H]3O[C@H](CN)[C@H](O)[C@H](O)[C@H]3N)O[C@@H]2CO)[C@@H](N)[C@@H](O)[C@@H]1O`, the result in [1] was inactive.
Consider `FC(F)(F)c1ccccc1-c1nc(NC2CC2)c2ccccc2n1`, for which the Potency was 6.53 µM (active) in experiment [2]; 0.398 µM (active) in [4]; more than 46 µM in experiment [7]; more than 46 µM in experiment [8]; 3.16 µM (active) in [10]. In addition, the figures for the activity change, negative = inhibition in experiment [3] and in experiment [5] were 3.67% and 8.57%, respectively. In addition, in [6], the activity, negative = inhibition was 8.2%. Besides, the Potency entry in [9], in experiment [11] and in experiment [12] was “inactive” throughout. Moreover, the outcome in experiment [1] was inactive.
In the case of `N#Cc1cccc(-c2nc(Nc3ccccc3)c3ccccc3n2)c1`, the Potency is more than 11.4 µM in experiment [2], 1.26 µM (active) in experiment [4], more than 46 µM in experiment [7] and more than 46 µM in experiment [8]. The activity change, negative = inhibition in experiment [3] was 3.06%; in experiment [5], 15.5%. Besides, in experiment [6], the activity, negative = inhibition was 8.9%. Besides, the Potency result in experiment [9] and in experiment [12] was “inactive” in each case. The result in experiment [13] and in experiment [1] was inactive.
In the case of `COc1ncc2ncc(=O)n(CCC#N)c2n1`, the Potency in experiment [2] was more than 11.4 µM; in experiment [4] it was 20 µM (active); in [7] it was more than 9.22 µM; in experiment [8] it was more than 46 µM. The activity change, negative = inhibition in [3] is 1.28%; in experiment [5], -1.77%. The activity, negative = inhibition in experiment [6] is -9.79%. For the same molecule, the Potency result in [9] and in experiment [14] was “inactive” each time. Further, the result in experiment [1] was inactive.
With `Cc1noc(C)c1-c1cncnc1NC1CC1`, the results for the Potency in experiment [2], in [7] and in experiment [8] were more than 11.4 µM, more than 46 µM and more than 46 µM, respectively. Further, the activity change, negative = inhibition in experiment [3] is 12.1%; in experiment [5] it was 0.874%. The Potency result in experiment [4], in [9], in experiment [14], in experiment [11], in experiment [15] and in [12] was “inactive” in each case. Also, the activity, negative = inhibition in experiment [6] was -18.4%. In addition, the result in experiment [13] and in experiment [1] was inactive.
Consider `COc1cccc(-c2nccc(NCc3ccc(OC)cc3OC)n2)c1`, for which the activity change, negative = inhibition in experiment [3] is -28.1%; in experiment [5], -2.27%. Further, the Potency is 1 µM (active) in [4]; more than 46 µM in [7]; more than 46 µM in [8]; 3.16 µM (active) in experiment [10]; 2.51 µM (active) in [16]. Also, the activity, negative = inhibition in experiment [6] is -11.4%. The Potency result in experiment [9], in [11], in experiment [17] and in [12] was “inactive” each time. Also, the outcome in experiment [1] was inactive.
`Cc1ccccc1-c1nccc(-n2ccnc2)n1`: the Potency in experiment [2] is more than 11.4 µM; in experiment [4] it was 0.0794 µM (active); in experiment [7], more than 46 µM; in experiment [8], more than 46 µM. The activity change, negative = inhibition in experiment [3] was 5.77%; in experiment [5], -8.66%. The activity, negative = inhibition in experiment [6] was 12.8%. Moreover, the Potency result in [9], in [11], in experiment [15] and in experiment [12] was “inactive” each time. Also, the activation in experiment [18] is -1.43%. The outcome in experiment [13] and in experiment [1] was inactive.
